Measurements from PubChem BioAssay AID1852 (Sanford-Burnham Center for Chemical Genomics, 2009).
Out of some 2,500 compounds screened, about 1,100 (44%) were called active.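 How the source made its calls: active means inhibition above 50% at 4 µM in the single-point screen; inactive means inhibition of 50% or less.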 The set was probably picked from earlier hits. The list shows a part of the results.

test: blockers of TNF-a NF-kB luciferase induction – cell-based, HEK293T NF-kB-Luc, luminescence, selectivity assay for NOD1/NOD2 signaling inhibitor project, primary screen (AID 1852); conditions: TNF-a induced, 14 h, at 4 µM, active compounds read high

Structure (SMILES) | inhibition
Cc1ccc(/C=N/Nc2ccc(C(=O)O)cc2)s1 | 44.7% (inactive)
COc1cc(Br)cc(/C=C/c2ccc3cccc(O)c3n2)c1O | 0.4% (inactive)
CCOc1cc(C)c(Cl)cc1S(=O)(=O)n1nnc2ccccc21 | 63.8% (active)
Oc1ccc(Oc2ccc3c(C(F)(F)F)cc(C(F)(F)F)nc3n2)cc1 | 45.2% (inactive)
CCN1/C(=C/c2cccc[n+]2C)Sc2ccc(OC)cc21 | 50.4% (active)
O=C(COc1ccc(C(=O)c2ccccc2)cc1)Nc1cccnc1 | 46.8% (inactive)
Cc1ccc(S(=O)Cc2ccc(C(=O)N3CCN(C4CCCCC4)CC3)o2)cc1 (stereo not given) | -23.1% (inactive)
CCn1c(SCc2nc3scc(-c4ccccc4)c3c(=O)[nH]2)nnc1-c1cccs1 | 1.6% (inactive)
O=C(CCCc1nc(-c2ccc(Cl)cc2)no1)NC1CCCCC1 | 28.3% (inactive)
Cc1cc(NC(=O)c2ccccc2NS(=O)(=O)c2c(C)c(C)cc(C)c2C)no1 | 9.8% (inactive)
Cc1ccccc1N(Cc1cc(=O)[nH]c2ccccc12)C(=O)CCl | 105% (active)
CCOc1cc(/C=C(/C#N)c2ccc(Cl)cc2)cc(Cl)c1OCC(=O)O | 90.7% (active)
Cc1ccc2[nH]c3c(N4CCc5ccccc5C4)ncnc3c2c1 | 83.8% (active)
CN(C)S(=O)(=O)Oc1ccc(C(=O)Nc2cccc(C(F)(F)F)c2)cc1 | 36.5% (inactive)
COc1cc(C)c(Br)cc1S(=O)(=O)NCc1ccncc1 | 30.4% (inactive)
COc1ccc(NS(=O)(=O)c2cccc(NC(=O)c3ccc(Cl)nc3)c2)cc1 | 42% (inactive)
O=C(N/N=C/c1ccc[nH]1)c1cc(-c2ccc(Cl)cc2)nc2ccccc12 | 3.4% (inactive)
COC(=O)CCS(=O)(=O)c1nc(-c2ccccc2)cc(C(F)(F)F)n1 | 55.5% (active)
Cn1nccc1C(=O)NC1CCCc2c1cnn2-c1ccc(F)cc1F (stereo not given) | 39.9% (inactive)
COc1ccc2[nH]c(=O)c(CN(Cc3cccnc3)S(=O)(=O)c3ccccc3F)cc2c1 | 50.9% (active)
CCc1nc(SCC(=O)N2CCN(c3ccccc3)CC2)c2oc3ccccc3c2n1 | 0.6% (inactive)
Cc1cc2c(NCc3ccccc3)ncnc2s1 | 42.6% (inactive)
Cc1c([N+](=O)[O-])c2ccc(O)cc2n1-c1ccccc1 | 60.9% (active)
COc1cccc(C(=O)Nc2nc(-c3ccccc3)c(-c3ccccc3)o2)c1 | 81.3% (active)
COc1cc(Nc2c3ccccc3nc3ccccc23)cc(OC)c1OC | -0.2% (inactive)
